Assay [1] is described as follows: antimalarial activity against Dd2 strain (AID 2302;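 active means growth inhibition above 50% at the single 2 µM test dose, taken to imply half-maximal potency below 2 µM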;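 further: 0% = DMSO untreated growth and 100% = chloroquine plus artemisinin killed control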). The following applies: P. falciparum Dd2 in RBCs, LDH growth readout, 72 h; at 2 µM; active compounds read high.
A short description of assay [2]: human hepatoma cell viability loss – ATP luminescence, cytotoxicity control for P. falciparum antimalarial project, primary screen (AID 2303;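 active means inhibition above 50%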;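 further: 0% = DMSO wells and 100% = digitonin-killed cells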). The following applies: HepG2 viability, 24-48 h, at 10 µM, active compounds read high.
Assay [3] addresses L-lactate dehydrogenase (Plasmodium falciparum (isolate CDC / Honduras)) (UniProt Q27743). Kind of assay: PfLDH activity inhibition – cell lysate, 3D7 strain, counter-screen for P. falciparum growth inhibition project (AID 2304).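 Further: 0% = vehicle and 100% = reference inhibitor.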 The settings on record: P. falciparum 3D7 crude extract, LDH APAD/NBT absorbance; at 2 µM; active compounds read high.
The nature of assay [4]: inhibition of 3D7 malaria parasite growth – strain 3D7 (AID 2306).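 Further: 0% = DMSO wells and 100% = chloroquine plus artemisinin control wells.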 The following applies: P. falciparum 3D7 erythrocytic growth, LDH absorbance, 72 h; at 2 µM; active compounds read high.
In assay [5] the target is Calcium-dependent protein kinase 1 (Plasmodium falciparum (isolate 3D7)) (UniProt P62344). Kind of assay: PfCDPK1 kinase inhibitors, biochemical, TCAMS library (AID 1159585; cut-off not given, nearly all actives have IC50 up to about 0.98 µM;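 further: inhibitors leave more ATP so luminescence rises with inhibition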). The following applies: recombinant PfCDPK1, Kinase-Glo ATP depletion luminescence.
Assay [6] deals with Plasmodium falciparum protein kinase 6 (PK6, PF3D7_1337100) (UniProt Q8IDW1). Kind of assay: PfPK6 kinase inhibitors, biochemical, TCAMS library (AID 1159586). The following applies: recombinant PfPK6, Kinase-Glo ATP depletion luminescence. (Kinase-Glo reads ATP consumption through a luciferase reaction.)
Assay [7] deals with Protein kinase 7 (PK7), Plasmodium falciparum 3D7 (PF3D7_0213400) (UniProt Q7YTF7). Kind of assay: inhibition of Plasmodium PK7 catalytic activity – biochemical, TCAMS antimalarial set, Kinase-Glo luminescence (AID 1159587). The following applies: recombinant PfPK7, Kinase-Glo ATP depletion luminescence.
The target of assay [8] is Calcium-dependent protein kinase 4 (Plasmodium falciparum (isolate 3D7)) (UniProt Q8IBS5). The assay can be described thus: PfCDPK4 kinase inhibitors, biochemical, TCAMS library (AID 1159588; cut-off not given, nearly all actives have IC50 up to about 0.91 µM). The following applies: recombinant PfCDPK4, Kinase-Glo ATP depletion luminescence.

Unmarked numbers belong to inactive results. For some assays here: Measured potencies and affinities stand elsewhere. The source made the active and inactive calls. Unless noted, how the calls were made is not given here.

Chain of Calcium-dependent protein kinase 4 (Plasmodium falciparum (isolate 3D7)) (Q8IBS5 whole entry, looked up): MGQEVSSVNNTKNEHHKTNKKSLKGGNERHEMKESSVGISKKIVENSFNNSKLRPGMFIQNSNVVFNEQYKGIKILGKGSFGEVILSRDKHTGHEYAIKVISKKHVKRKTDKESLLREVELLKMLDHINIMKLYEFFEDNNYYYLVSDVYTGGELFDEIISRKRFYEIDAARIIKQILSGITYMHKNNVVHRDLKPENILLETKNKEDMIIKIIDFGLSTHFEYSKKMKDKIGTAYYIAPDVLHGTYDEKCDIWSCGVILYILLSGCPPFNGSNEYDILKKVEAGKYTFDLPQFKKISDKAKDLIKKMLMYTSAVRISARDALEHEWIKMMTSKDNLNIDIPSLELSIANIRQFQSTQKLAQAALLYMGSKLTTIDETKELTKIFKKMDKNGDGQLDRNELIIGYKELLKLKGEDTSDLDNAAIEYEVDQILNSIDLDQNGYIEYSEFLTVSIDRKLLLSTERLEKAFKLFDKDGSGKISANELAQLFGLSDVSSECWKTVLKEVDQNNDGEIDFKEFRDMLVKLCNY
Chain of Plasmodium falciparum protein kinase 6 (PK6, PF3D7_1337100) (Q8IDW1 1-305): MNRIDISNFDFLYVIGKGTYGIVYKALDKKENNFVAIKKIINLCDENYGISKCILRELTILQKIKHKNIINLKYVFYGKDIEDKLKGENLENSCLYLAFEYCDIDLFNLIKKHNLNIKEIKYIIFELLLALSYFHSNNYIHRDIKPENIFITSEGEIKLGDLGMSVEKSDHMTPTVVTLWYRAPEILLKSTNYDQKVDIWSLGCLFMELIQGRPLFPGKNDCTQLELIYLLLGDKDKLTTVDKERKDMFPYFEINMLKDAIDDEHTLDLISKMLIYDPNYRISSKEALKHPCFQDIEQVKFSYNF
Chain of Protein kinase 7 (PK7), Plasmodium falciparum 3D7 (PF3D7_0213400) (Q7YTF7 1-343): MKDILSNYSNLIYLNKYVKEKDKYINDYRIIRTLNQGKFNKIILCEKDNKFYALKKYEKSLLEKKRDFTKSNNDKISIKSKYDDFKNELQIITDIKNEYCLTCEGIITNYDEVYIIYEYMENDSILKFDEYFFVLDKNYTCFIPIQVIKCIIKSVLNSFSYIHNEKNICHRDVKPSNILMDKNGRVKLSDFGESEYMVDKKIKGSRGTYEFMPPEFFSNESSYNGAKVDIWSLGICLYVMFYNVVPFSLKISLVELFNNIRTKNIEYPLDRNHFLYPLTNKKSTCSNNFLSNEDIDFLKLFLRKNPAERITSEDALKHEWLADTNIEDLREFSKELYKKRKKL
Chain of L-lactate dehydrogenase (Plasmodium falciparum (isolate CDC / Honduras)) (Q27743 whole entry, looked up): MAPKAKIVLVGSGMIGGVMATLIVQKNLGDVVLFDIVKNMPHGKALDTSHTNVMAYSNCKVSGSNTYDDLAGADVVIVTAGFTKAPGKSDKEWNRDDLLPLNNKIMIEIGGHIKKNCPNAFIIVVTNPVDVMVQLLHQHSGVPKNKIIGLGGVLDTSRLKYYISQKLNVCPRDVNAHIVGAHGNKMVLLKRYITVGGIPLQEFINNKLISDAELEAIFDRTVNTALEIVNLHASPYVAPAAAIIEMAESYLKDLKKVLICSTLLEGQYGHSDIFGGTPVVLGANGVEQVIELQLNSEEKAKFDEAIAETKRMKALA
Chain of Calcium-dependent protein kinase 1 (Plasmodium falciparum (isolate 3D7)) (P62344 whole entry, looked up): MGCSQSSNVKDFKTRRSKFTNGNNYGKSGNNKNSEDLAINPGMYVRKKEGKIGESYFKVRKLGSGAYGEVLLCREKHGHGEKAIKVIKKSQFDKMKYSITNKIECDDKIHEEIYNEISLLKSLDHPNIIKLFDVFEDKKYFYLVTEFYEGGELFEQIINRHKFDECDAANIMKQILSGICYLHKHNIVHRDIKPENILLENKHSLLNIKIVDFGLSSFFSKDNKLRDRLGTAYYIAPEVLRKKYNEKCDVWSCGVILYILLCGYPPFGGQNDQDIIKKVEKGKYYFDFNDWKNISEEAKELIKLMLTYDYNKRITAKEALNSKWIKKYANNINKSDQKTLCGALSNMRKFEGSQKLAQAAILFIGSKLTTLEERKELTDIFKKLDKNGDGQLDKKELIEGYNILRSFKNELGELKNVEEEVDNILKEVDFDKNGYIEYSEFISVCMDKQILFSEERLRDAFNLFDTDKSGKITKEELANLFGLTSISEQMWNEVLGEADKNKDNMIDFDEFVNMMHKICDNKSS

One may read the inhibition as the change of the read-out against control, counted positive when it falls. As for `COc1ccc(-c2cccc(NC(=O)c3cccc(C#N)c3)c2)cc1CN1CCC(O)CC1`, the results for the growth inhibition in assay [1] and in assay [4] were 13% and 97% (active), respectively. The inhibition in assay [2] was 30%; in assay [3] it was -3%. In addition, the outcome in assay [5], in assay [6], in assay [7] and in assay [8] was inactive.

As for `COc1ccc(O)c(C(=O)c2cnc3c(c2)c(-c2ccc(F)cc2)c(C#N)c(=O)n3C)c1`, the growth inhibition was 14% in assay [1] and 92% (active) in assay [4]. In addition, the figures for the inhibition in assay [2] and in assay [3] were 7% and -2%, respectively. Besides, the outcome in assay [5], in assay [6], in assay [7] and in assay [8] was inactive.

On to `CN(C)CC(=O)Nc1ccc(-c2ccc3ccnc(N)c3c2)cc1`, for which the growth inhibition in assay [1] was 99% (active); in assay [4], 101% (active). Besides, the inhibition in assay [2] is 69% (active); in assay [3], 2%. The outcome in assay [5], in assay [6], in assay [7] and in assay [8] was inactive.

For the compound `OCCN1CCN(Cc2ccc(-c3cccc(-c4nc5ccc(F)cc5[nH]4)c3)cc2)CC1`, the figures for the growth inhibition in assay [1] and in assay [4] were 61% (active) and 100% (active), respectively. For the same compound, the values for the inhibition in assay [2] and in assay [3] were 21% and -2%, respectively. Further, the result in assay [5], in assay [6], in assay [7] and in assay [8] was inactive.

Turning to `CC(C)C[C@H](NC(=O)c1ccc(OCCN2CCOCC2)cc1)C(=O)N[C@H](/C=N/N1CCN(C)C1=O)CCc1ccccc1`, the growth inhibition in assay [1] is 65% (active); in assay [4], 90% (active). Also, the inhibition in assay [2] and in assay [3] was 3% in each case. For the same compound, the outcome in assay [5], in assay [6], in assay [7] and in assay [8] was inactive.

Take `COc1ccc(C(=O)CCC(=O)N(CCSC(C)(C)C)Cc2ccc(-c3ccc(CNCCc4ccc(S(C)(=O)=O)cc4)cn3)cc2)cc1F`: the growth inhibition is 42% in assay [1] and 98% (active) in assay [4]. In addition, the inhibition was 9% in assay [2] and -3% in assay [3]. The outcome in assay [5], in assay [6], in assay [7] and in assay [8] was inactive.

Consider `CCCCCCC(N)c1ccc(OCCCOc2ccc(C(N)CCCCCC)cc2)cc1` (configuration not stated), for which the growth inhibition is 70% (active) in assay [1] and 88% (active) in assay [4]. The inhibition in assay [2] was 100% (active); in assay [3], 1%. Moreover, the result in assay [5], in assay [6], in assay [7] and in assay [8] was inactive.

For `CCN1[C@@H](c2ccc(Cl)cc2)[C@@H](CNCc2ccccc2O)C[C@@]1(C)CO`, the growth inhibition in assay [1] and in assay [4] was 99% (active) in each case. Besides, the inhibition in assay [2] was 47%; in assay [3], -3%. Besides, the result in assay [5], in assay [6], in assay [7] and in assay [8] was inactive.

Turning to `CC(=O)Nc1ccc(CN2CCC(NC(=O)c3ccc(-c4ccc(N(C)C)cc4)s3)CC2)cc1`, the growth inhibition was 57% (active) in assay [1] and 100% (active) in assay [4]. For the same compound, the values for the inhibition in assay [2] and in assay [3] were 20% and -1%, respectively. Moreover, the outcome in assay [5], in assay [6], in assay [7] and in assay [8] was inactive.

For `O=C(c1cc2c(s1)-c1cccc(Cl)c1SC2)N1CCN(c2ccncc2)CC1`, the values for the growth inhibition in assay [1] and in assay [4] were 36% and 94% (active), respectively. Moreover, the inhibition was 45% in assay [2] and 1% in assay [3]. For the same compound, the outcome in assay [5], in assay [6], in assay [7] and in assay [8] was inactive.

As for `CC(CC(=O)NCC1(c2ccc(F)cc2Cl)CCOCC1)C(=O)c1ccc(Cl)cc1` (configuration not stated), the growth inhibition in assay [1] is 91% (active); in assay [4], 99% (active). Moreover, the inhibition in assay [2] was 6%; in assay [3], 2%. Besides, the result in assay [5], in assay [6], in assay [7] and in assay [8] was inactive.

As to `Cc1ccc(CNC(=O)[C@H](CCCN)Nc2cc(C)nc(Nc3ccccc3)n2)cc1`, the growth inhibition was -4% in assay [1] and 90% (active) in assay [4]. The inhibition in assay [2] is -2%; in assay [3] it was 2%. For the same compound, the result in assay [5], in assay [6], in assay [7] and in assay [8] was inactive.

Take `c1cc(CNCCc2ccncc2)cc(-c2csc(-c3nc4ccccc4[nH]3)c2)c1`: the growth inhibition in assay [1] was 99% (active); in assay [4], 100% (active). Besides, the inhibition in assay [2] was 16%; in assay [3] it was -8%. The result in assay [5], in assay [6], in assay [7] and in assay [8] was inactive.

Regarding `COc1cc(C(C)C)ccc1C1CCN(CCCCNC(=O)c2ccc(NC(=O)c3ccc(Cl)cc3)cc2)CC1`, the growth inhibition was 99% (active) in assay [1] and 98% (active) in assay [4]. Besides, the inhibition was 100% (active) in assay [2] and 3% in assay [3]. Besides, the outcome in assay [5], in assay [6], in assay [7] and in assay [8] was inactive.

For `Cc1ccc(NC(=O)Nc2ccc(Br)cc2)cc1OCCN(C)C`, the values for the growth inhibition in assay [1] and in assay [4] were 15% and 84% (active), respectively. Moreover, the inhibition was 13% in assay [2] and -1% in assay [3]. Also, the outcome in assay [5], in assay [6], in assay [7] and in assay [8] was inactive.

Take `COCCCNC(=S)NN=C(C)c1ccccn1`: the growth inhibition was 99% (active) in assay [1] and 100% (active) in assay [4]. In addition, the inhibition in assay [2] was 55% (active); in assay [3], 3%. For the same compound, the result in assay [5], in assay [6], in assay [7] and in assay [8] was inactive.

For the compound `O=C(NCCc1ccccc1)N(Cc1ccccc1-c1ccc(CNCCc2ccccc2)cc1)C1CCN(Cc2ccccc2)CC1`, the growth inhibition in assay [1] was 91% (active); in assay [4], 97% (active). Also, the inhibition in assay [2] was 99% (active); in assay [3], 5%. Moreover, the outcome in assay [5], in assay [6], in assay [7] and in assay [8] was inactive.

`COc1ccc(NC(=O)c2ccc(-c3cc(NC(=O)c4ccnc(N5CCCC5)c4)ccc3C)s2)cc1N1CCN(C)CC1`: the growth inhibition in assay [1] and in assay [4] was 100% (active) throughout. Moreover, the inhibition in assay [2] is 15%; in assay [3], 6%. Also, the outcome in assay [5], in assay [6], in assay [7] and in assay [8] was inactive.

As for `O=C(Cc1ccc(NC(=O)c2ccc(O)c(-c3ccc(Cl)c(Cl)c3)c2)cc1)NCCN1CCOCC1`, the growth inhibition in assay [1] was 24%; in assay [4], 94% (active). In addition, the inhibition was 10% in assay [2] and 4% in assay [3]. For the same compound, the result in assay [5], in assay [6], in assay [7] and in assay [8] was inactive.

These data come from PubChem BioAssay.
